# Assay results published in PubChem BioAssay (Tox21).
# Inconclusive results are not listed. Values without a mark were called inactive. Active and inactive are the calls of the source. The call rests on the fitted dose curve.
# Target: Acetylcholinesterase (Homo sapiens) (UniProt P22303)
# Assay: Acetylcholinesterase (AChE) small molecule antagonists: colormetric cell-based qHTS assay (AID 1347395); further: nearly all actives have a fitted effect of over 30% in size
# Settings: SH-SY5Y cells AChE activity, colorimetric (Ellman); series mostly up to 115 µM; activity, negative = inhibition: at the top concentration
# Text: National Center for Advancing Translational Sciences [NCATS]
# Division of Preclinical Innovation [DPI]
# U.S. Environmental Protection Agency [EPA]
# National Institutes of Environmental Health Sciences [NIEHS]
# National Toxicology Program [NTP]
# U.S. Food and Drug Administration [FDA]
# Acetylcholinesterase (AChE) is the primary cholinesterase in the body that hydrolyzes a key neurotransmitter, acetylcholine. Inhibition of AChE activity can lead to neurotoxicity. The known inhibitors include organophosphorous pesticides (OP), chemical warfare agents, drugs, and various phytochemicals.
# A homogenous cell-based assay using the Amplite Colormetric acetylcholinesterase assay kit (AAT Bioquest, Sunnyvale, CA) was used to evaluate the chemicals in the Tox21 10K library that inhibit AChE activity. The assay uses 5, 5-dithiobis-(2-nitrobenzoic acid) (DTNB) to quantify the thiocholine produced from the hydrolysis of acetylthiocholine by AChE from the SH-SY5Y cells.
# Tox21 Assay Protocol Summary:
# For the cell-based AChE assay, 2,000 SH-SY5Y cells in 4 uL/well were dispensed into black, clear-bottom 1536-well plates using a Multidrop Combi dispenser (Thermo Scientific, MA). The assay plates were incubated overnight at 37 C to allow cells to attach to the wells, followed by the transfer of 23 nL of compound or DMSO (vehicle control) by a Pintool Station (Wako Automation, CA). The plates were incubated for 30 min at 37 C and 5% CO2, followed by the addition of 4 uL of detection cocktail solution (DTNB, acetylthiocholine) into each well using a Flying Reagent Dispenser (Beckman Coulter, CA) and then 90 min incubation at 37 C.
# On the % scale 0 is the no-effect control and ±100 the full control effect; potency means the concentration at half of the fitted maximal effect.
# Sequence of Acetylcholinesterase (Homo sapiens) (P22303 whole entry, looked up): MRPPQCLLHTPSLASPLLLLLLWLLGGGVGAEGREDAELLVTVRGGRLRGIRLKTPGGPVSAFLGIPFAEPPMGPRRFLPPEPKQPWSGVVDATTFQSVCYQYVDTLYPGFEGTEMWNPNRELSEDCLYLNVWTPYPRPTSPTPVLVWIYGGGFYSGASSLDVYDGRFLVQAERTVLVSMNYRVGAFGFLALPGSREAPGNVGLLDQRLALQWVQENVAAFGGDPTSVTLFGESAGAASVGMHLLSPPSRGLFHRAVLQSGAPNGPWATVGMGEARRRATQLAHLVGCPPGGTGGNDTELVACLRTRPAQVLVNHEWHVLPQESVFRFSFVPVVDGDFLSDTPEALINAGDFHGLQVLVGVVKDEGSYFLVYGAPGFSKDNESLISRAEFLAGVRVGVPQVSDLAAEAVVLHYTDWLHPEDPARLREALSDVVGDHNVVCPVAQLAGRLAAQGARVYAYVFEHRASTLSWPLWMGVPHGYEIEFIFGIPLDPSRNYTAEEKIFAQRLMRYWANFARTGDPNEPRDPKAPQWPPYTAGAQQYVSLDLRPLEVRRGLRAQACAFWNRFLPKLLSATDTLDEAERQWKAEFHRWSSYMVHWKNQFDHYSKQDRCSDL
SMILES,"activity, negative = inhibition",Potency
Cc1cc2c3c(c1)C(c1ccccc1)=N[C@@H](NC(=O)c1ccncc1)C(=O)N3CC2,1.49%,
N#Cc1sc2c(=O)c3ccccc3c(=O)c=2sc1C#N,,44.8 µM (active)
O=c1[nH]c(Cl)c(Cl)cc1Cl,-5.3%,
C[C@H]1[C@H](c2ccc(Cl)cc2)SC(=O)N1C(=O)NC1CCCCC1,1.18%,
Nc1ccc(Cl)cc1C(=O)c1ccccc1F,2.39% [at 52.9 µM],
BrCC(Br)(Br)Br,-2.46%,
CCC(C)Nc1c([N+](=O)[O-])cc(C(C)(C)C)cc1[N+](=O)[O-] (stereo not given),-2.29%,
Fc1ccc(C(OCCN2CCN(CCCc3ccccc3)CC2)c2ccc(F)cc2)cc1,-0.883% [at 52.9 µM],
COC(=O)c1ccccc1S(=O)(=O)NC(=O)Nc1nc(C)nc(OC)n1,0%,
O=C1C2(Cl)C3(Cl)C4(Cl)C(Cl)(Cl)C5(Cl)C3(Cl)C1(Cl)C5(Cl)C24Cl (stereo not given),,inactive
c1ccc(N=NNc2ccccc2)cc1,,inactive
ClC1=C(Cl)[C@]2(Cl)[C@@H]3[C@H]4C[C@H]([C@@H]5O[C@H]45)[C@@H]3[C@@]1(Cl)C2(Cl)Cl,1.37%,
Cc1ccc([N+](=O)[O-])[c]2c1[O][Hg]2,-10.9% [at 52.9 µM],
CC1=C2C[C@H]3[C@@H](CC=C4C[C@@H](O)CC[C@@]43C)[C@@H]2CC[C@]12O[C@@H]1C[C@H](C)CN[C@H]1[C@H]2C,-2.05% [at 52.9 µM],
CO/N=C(\C(=O)OC)c1ccccc1CO/N=C(\C)c1cccc(C(F)(F)F)c1,0.465%,
Clc1c(Cl)c(Cl)c(Cl)c(Cl)c1Cl,-1.38% [at 10.5 µM],
C[C@]12C/C(=C/O)C(=O)C[C@@H]1CC[C@@H]1[C@@H]2CC[C@@]2(C)[C@H]1CC[C@]2(C)O,,inactive
CC(Cl)CCl (stereo not given),1.42%,
CC(C)(C)c1ccc(OP(=O)(Oc2ccccc2)Oc2ccccc2)cc1,,31.9 µM (active)
C=CC(=C)C,0.147%,

SMILES,"activity, negative = inhibition",Potency
Nc1nc(N)nc(Cl)n1,0.93%,
ClCBr,-0.506%,
CCO/N=C(\CC)C1=C(O)CC(c2c(C)cc(C)cc2C)CC1=O (stereo not given),0.202%,
O=C(Cl)c1ccccc1F,1.26%,
O=[N+]([O-])c1cccc2cccc([N+](=O)[O-])c12,,20.1 µM (active)
NC(=O)C(Cl)Cl,1.17%,
C[N+]1(C)[C@@H]2CC[C@H]1CC(OC(=O)C(CO)c1ccccc1)C2 (stereo not given in full),0.0841% [at 52.9 µM],
O=S(=O)(NS(=O)(=O)C(F)(F)F)C(F)(F)F,-4.96%,
C[C@]12Cc3cn[nH]c3C[C@@H]1CC[C@@H]1[C@@H]2CC[C@@]2(C)[C@H]1CC[C@]2(C)O,2.12% [at 52.9 µM],
[O]=[Cr](=[O])([OH])[O][Cr](=[O])(=[O])[OH],,inactive
ClC1=C(Cl)[C@]2(Cl)[C@H]3[C@H]([C@@H]4C=C[C@H]3C4)[C@@]1(Cl)C2(Cl)Cl,,inactive
CCCCc1ccccc1,-1.39%,
O=[N+]([O-])c1cc(C(F)(F)F)c(Cl)c([N+](=O)[O-])c1Nc1ncc(C(F)(F)F)cc1Cl,-1.21%,
FC(F)C(F)(F)OCC(Cn1cncn1)c1ccc(Cl)cc1Cl (stereo not given),-3.26%,
CCCCN(CCCC)C(=S)S,0.317%,
O=C(O)CCCCCCNC1c2ccccc2CCc2ccccc21,0.903% [at 52.9 µM],
COC(=O)c1cc(Oc2ccc(Cl)cc2Cl)ccc1[N+](=O)[O-],0.647%,
Cc1ccccc1OP(=O)(Oc1ccccc1C)Oc1ccccc1C,-1.33%,
CCNS(=O)(=O)C(F)(F)C(F)(F)C(F)(F)C(F)(F)C(F)(F)C(F)(F)C(F)(F)C(F)(F)F,-0.432%,
CC(C)=CCN1CC[C@@]2(C)c3cc(O)ccc3C[C@@H]1[C@@H]2C,,31.2 µM (active)
